The source of these data is PubChem BioAssay (NCI).

Compounds without any hit were thinned out: in the full panel of roughly 83,000, 20% have a hit.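 Percent growth is the endpoint: 0 to 100 indicates growth inhibition (40 means 60% inhibition), 0 means no net growth, and negative values indicate cell death.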 Values without a mark were called inactive. The source made the active and inactive calls. How the source made its calls: active means growth percent below 10; inactive means the rest.

Holding throughout (assay): NCI-60 one-dose screen, 48 h (100 = growth as untreated, 0 = no growth, -100 = all killed)
Settings in all cases: 10 µM unless noted

Assay [1] relates to HCT-15 colon.
Assay [2] relates to HT29 colon.
Assay [3] relates to SNB-75 CNS.
Assay [4] deals with SNB-19 CNS.
The test system of assay [5] is U251 CNS.
Assay [6] concerns PC-3 prostate.
In assay [7] the test system is SK-MEL-5 melanoma.
Assay [8] has as its system UACC-62 melanoma.
Assay [9] has as its system LOX IMVI melanoma.
The subject of assay [10] is SK-MEL-28 melanoma.

Take `Clc1ccc2c(NCCNc3nc(Cl)nc4ccccc34)ccnc2c1`: the growth in assay [1] was -67.5% (active); in assay [2] it was -91.5% (active); in [3], -93.1% (active); in assay [4], -49.9% (active); in [5], -92.1% (active); in assay [6], -45.7% (active). Moreover, the growth in assay [7] is -99.2% (active); in assay [8], -89.6% (active); in assay [9] it was -89.4% (active); in assay [10], -78.7% (active).
As for `CCOc1ccccc1C(=O)N1CCN(c2cc(Cl)cc(Cl)c2)CC1`, the growth is 11.2% in assay [1]; -27.4% (active) in assay [2]; 34.3% in assay [3]; 24% in assay [4]; 12.5% in assay [5]; 10.6% in assay [6]. The growth in assay [7] is -44.1% (active); in assay [8], 19.5%; in assay [9], 17.7%; in [10] it was 54.7%.
As to `Cc1ccn2cc(Cc3cc(=O)oc4c3ccc3ccccc34)c(=O)nc2c1`, the growth was 97.4% in [1]; 87.8% in assay [2]; 81.4% in assay [3]; 103% in assay [4]; 102% in assay [5]; 104% in assay [6]. Further, the growth in [7] is 100%; in assay [8] it was 96.6%; in assay [9], 98.6%; in [10] it was 100%.
`CCOC(=O)c1[nH]c(-c2ccc(Cl)cc2)cc1-c1cccnc1`: the growth in assay [1] is 21.8%; in [2], 6.32% (active); in assay [3], -1.8% (active); in [4] it was 52.9%; in assay [5] it was 20.8%; in [6], 14%. Besides, the growth in [7] was 27.1%; in assay [8], 38.8%; in [9], 48.5%; in assay [10], 47.8%.
Turning to `CCC1S/C(=N\N=C(/C)c2ccco2)N(c2ccccc2)C1=O` (stereo not given), the growth in assay [1] was 118%; in assay [2] it was 86.8%; in [3], 103%; in assay [4], 104%; in [5], 104%; in assay [6] it was 76.6%. The growth in assay [7] was 146%; in assay [8] it was 92%; in assay [9], 99.5%; in [10], 108%.
With `CCCCNC(=O)Oc1ccc(/C(=C(/CC)Cc2ccccc2)c2ccc(OCCCN(C)C)cc2)cc1`, the growth is 57.7% in assay [1]; 15.4% in [2]; 75.5% in [3]; 90.7% in assay [4]; 68.9% in assay [5]; 81.2% in assay [6]. The growth in [7] was 84.5%; in assay [8], 106%; in assay [9] it was 59%; in [10], 95.9%.
Regarding `Cn1cnc([N+](=O)[O-])c1N1c2ccncc2Sc2ccncc21`, the growth in [1] was 99%; in [2], 137%; in assay [3], 233%; in assay [4], 94.7%; in assay [5] it was 88.7%; in [6] it was 93.3%. Besides, the growth in assay [7] is 91.7%; in assay [8] it was 81%; in assay [9], 78.5%; in [10] it was 149%.
As to `Nc1nccc(=S)[nH]1`, the growth in [1] is 98.7%; in assay [2] it was 75.3%; in assay [3] it was 94%; in assay [4] it was 104%; in assay [5] it was 102%; in [6] it was 102%. For the same compound, the growth in assay [7] was 111%; in assay [8] it was 90%; in [9], 100%; in [10], 106%.
For `CC1=C2C(=C[C@@](C)(CO)[C@@H]2OC(=O)N(C)CCN(C)C(=O)OC(C)(C)C)C(=O)[C@](C)(O)C12CC2`, the growth in assay [1] is 21%; in [2], 6.33% (active); in [3] it was 79.9%; in assay [4] it was 72.3%; in assay [5], 22.6%; in assay [6] it was 47.7%. For the same compound, the growth in [7] was 76.7%; in assay [8], 84.2%; in [9] it was 61.8%; in [10], 82.3%.
As for `C=C1C(=O)O[C@H]2[C@H]1CC/C(C(=O)NCCOCCOCC(=O)Nc1ccc(OC)c(C(N)=O)c1O)=C\CC[C@@]1(C)O[C@@H]21`, the growth is 101% in assay [1]; 88.1% in assay [2]; 83.1% in [3]; 95.1% in [4]; 89.8% in [5]; 97% in assay [6]. Besides, the growth in assay [7] is 102%; in assay [8] it was 92.6%; in assay [9], 95.3%; in [10], 84.7%.
`Cc1cc2nc(-c3c(N)ncc(C#N)c3-c3ccc(Cl)cc3)[nH]c2cc1C`: the growth in assay [1] was 67.2%; in assay [2], 29.8%; in assay [3], 56.6%; in assay [4], 84.7%; in [5] it was 18%; in assay [6], 53.5%. Moreover, the growth in assay [7] was 71.9%; in [8], 57.8%; in assay [9] it was 51.7%; in assay [10], 57.6%.
`O=C(O)c1ccc(-n2cc(/C=N/Nc3ccc(F)cc3)c(-c3cccc(C(F)(F)F)c3)n2)cc1`: the growth in assay [1] was 53.6%; in assay [2], 86.8%; in assay [3] it was 88.4%; in assay [4], 91.3%; in [5], 84.9%; in assay [6], 62.6%. Besides, the growth is 87.6% in assay [7], 24.1% in assay [8], 42.8% in [9] and 96.1% in [10].
Consider `COC(=O)c1oc2c(C(C)=O)c(OCCN3CCCCC3)ccc2c1C`, for which the growth in assay [1] was 110%; in assay [2] it was 133%; in assay [3] it was 226%; in assay [4] it was 125%; in assay [5] it was 105%; in [6] it was 93.9%. Besides, the growth is 102% in [7], 122% in [8], 96.5% in assay [9] and 133% in [10].
Consider `Cc1ccc(/C=C2/C(=O)Nc3cc(Cl)c(-c4csc(N)n4)cc32)cc1`, for which the growth in [1] was 63.1%; in assay [2] it was 47.7%; in assay [3], 52.4%; in assay [4], 55.2%; in [5], 63.6%; in assay [6] it was 56.8%. The growth in [7] is 40.8%; in [8], 50.7%; in assay [9], 58.7%; in [10] it was 82.7%.
